High-throughput results deposited in PubChem BioAssay by National Center for Advancing Translational Sciences (NCATS).
LDHA inh: LDHA (human) enzyme inhibition; AID 1347041; purified LDHA, NADH/diaphorase-resazurin fluorescence; active compounds read low; activity change, % (values are at about 110 or 230 µM); 480,000 tested, 0.15% active; in the data active means activity change below about -30%; inconclusive means mostly about -25% to -30%;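 further: plate controls were DMSO wells for no effect and wells without enzyme for full effect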
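Enzyme activity of human lactate dehydrogenase 5 (2 nM; 0.06 mM NADH, 0.2 mM pyruvate, 5 min, RT) is measured via a resazurin/diaphorase fluorescence readout of residual NADH.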
p53 reactivator: mutant p53 re-activation in reporter cells. H1299 p53-A138V BP100-luciferase reporter, luminescence, 24 h. Potency, µM (highest dose often 92.2 µM), without a hit: at the highest dose activity change, positive = activation, actives largely listed as activators. 320,000 tested, 0.063% active. AID 504706; further: potency means the concentration at half of the fitted maximal effect; % of control where 0% means no effect; nearly all actives have a fitted effect of over 45% in size
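H1299 (p53-null), stable ts p53-A138V + BP100-Luc; 1000 cells/well, Opti-MEM/10% FBS; cpd 4 pt, 1:5; 24 h, 37 deg C, 5% CO2; detection reagent 10 min RT; luminescence.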
ClpP mod: qHTS Assay for Activators of ClpP. ATP-dependent Clp protease proteolytic subunit (Bacillus subtilis (strain 168)), P80244. purified B. subtilis ClpP, FRET peptide cleavage, 20 min. Potency, µM (highest dose often 57.5 µM), for the others: at the highest dose activity change, negative = active. 340,000 tested, 1.9% active. AID 651965, 2013; active means well fitted falling curve with a large enough effect; inconclusive means small, poorly fitted or top-dose-only effect; inactive means no such curve, though single readings can be large or run the other way; further: potency means the concentration at half of the fitted maximal effect; the source files actives as falling curves though it sought activators and does not explain the sign; nearly all actives have a fitted effect of over 65% in size
Target sequence (P80244 whole entry, looked up): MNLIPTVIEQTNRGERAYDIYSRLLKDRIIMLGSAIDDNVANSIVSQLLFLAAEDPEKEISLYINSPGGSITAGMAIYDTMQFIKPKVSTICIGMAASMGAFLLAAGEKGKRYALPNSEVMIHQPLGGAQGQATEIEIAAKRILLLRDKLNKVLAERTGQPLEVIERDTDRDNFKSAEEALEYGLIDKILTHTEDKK
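ClpP 10 microg/mL final, pH 8 Tris/KCl buffer with BSA, glycerol, Tween-20; compound pinned in; FRET-FV substrate; RT 20 min; Ex320/Em430; ΔFRET vs ADEP 5.8 microM, DMSO, no enzyme.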
GLP-1R agonist: agonists of human GLP-1 receptor | P43220 | HEK293 GLP-1R CRE-luciferase, luminescence, 4-6 h; cells express a hypersensitive GLP-1R form | Potency, µM (doses to about 45.6 µM), without a hit: at the highest dose activation, actives largely listed as activators | 380,000 tested, 0.007% active | AID 624172; further: potency means the concentration at half of the fitted maximal effect; % of control where 0% means no effect
Target sequence (P43220 whole entry, looked up): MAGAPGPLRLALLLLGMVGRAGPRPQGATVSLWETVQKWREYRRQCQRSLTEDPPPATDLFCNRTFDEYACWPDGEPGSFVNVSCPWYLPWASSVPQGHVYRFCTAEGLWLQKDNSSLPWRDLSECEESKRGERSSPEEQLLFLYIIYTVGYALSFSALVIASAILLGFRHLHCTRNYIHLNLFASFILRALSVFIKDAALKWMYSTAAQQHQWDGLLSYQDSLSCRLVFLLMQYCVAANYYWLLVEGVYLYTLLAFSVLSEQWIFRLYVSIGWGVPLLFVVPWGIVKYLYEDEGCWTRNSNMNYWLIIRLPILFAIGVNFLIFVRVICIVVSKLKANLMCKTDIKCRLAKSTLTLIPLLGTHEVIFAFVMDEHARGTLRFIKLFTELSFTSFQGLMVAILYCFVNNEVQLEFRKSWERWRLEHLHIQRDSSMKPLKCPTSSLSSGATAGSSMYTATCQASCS
GLP1R inv ag: inverse agonists of human GLP-1 receptor; HEK293 GLP-1R CRE-luciferase, luminescence, 24 h; GLP-1R form is constitutively active; Potency, µM (doses to about 38.3 µM), for inactives: at the top dose activity change, negative = inhibition, actives largely listed as inhibitors; 410,000 tested, 1.6% active; further: potency means the concentration at half of the fitted maximal effect; on the % scale 0 is the no-effect control and ±100 the full control effect; nearly all actives have a fitted effect of over 55% in size
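qHTS in 1536-well format: reporter HEK293 cells expressing constitutive GLP-1R activity in DMEM + 10% Nu serum, 24 hr with compounds at 37 deg C, luminescence read after 12 min with detection reagent.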
GLP1R cytotox: cytotoxic in the GLP-1 receptor inverse agonist counter-screen | HEK293 cAMP-luciferase reporter cells, luminescence, 24 h | Potency, µM (titrated, usually from 38.3 µM), inactives show at the highest dose activity change, negative = inhibition, actives largely listed as inhibitors | 410,000 tested, 0.13% active;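 further: loss of luciferase light is scored as toxicity; potency means the concentration at half of the fitted maximal effect; on the % scale 0 is the no-effect control and ±100 the full control effect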
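To flag toxic compounds, the library was rerun on cells for 24 hr at 37 deg C and 5% CO2. Viability-linked luminescence was captured 12 min after adding luciferase detection reagent.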
Active calls of the source: *; [ ] = another dose, or the depositor's remark. A selection: hits, their analogues and other compounds. The true share with any hit is near 2.9%. Unless noted, the call rests on the fitted dose curve; in most records, active means well fitted curve in the direction sought with a large enough effect; inconclusive means small, poorly fitted or top-dose-only effect, or another doubt; inactive means no such curve, though single readings can be large; an effect the other way counts as inactive or inconclusive.

For O=C(Oc1c(Br)cc(C(=S)N2CCOCC2)cc1Br)c1ccc(Cl)cc1 the results were LDHA inh -10, p53 reactivator 15%, ClpP mod -1%, GLP-1R agonist -8%, GLP1R inv ag 10µM* and GLP1R cytotox inconclusive.
COC(=O)c1sccc1NC(=O)c1cnc2cc(C)nn2c1C was read as LDHA inh -12, p53 reactivator -3%, GLP-1R agonist 5%, GLP1R inv ag 10% and GLP1R cytotox 16%.
Screening COc1cccc(-c2ncc3ccccc3c2COC(=O)c2ccc(F)cc2)c1 returned LDHA inh -1, p53 reactivator -11%, ClpP mod inconclusive, GLP-1R agonist 11%, GLP1R inv ag 11µM* and GLP1R cytotox 0%.
`COC(=O)[C@]12CCCCC=C1N(Cc1cccc3ccccc13)C(=O)[C@H](CC(=O)N1CCSCC1)C2` gave LDHA inh 1, ClpP mod -4%, GLP-1R agonist 2%, GLP1R inv ag inconclusive and GLP1R cytotox 0%.
Screening O=[N+]([O-])c1ccc(N2CCN(Cc3ccncc3)CC2)cc1 returned LDHA inh 3, ClpP mod 1%, GLP-1R agonist -2%, GLP1R inv ag inconclusive and GLP1R cytotox -28%.
Screening Cc1cc(=O)oc2cc(OCC(=O)OCC(=O)Nc3ccccc3F)ccc12 returned LDHA inh -2, p53 reactivator -1%, GLP-1R agonist 7%, GLP1R inv ag 16%[7.66 µM] and GLP1R cytotox -3%[7.66 µM].
For COc1ccc(-c2cnc(N)n2CC2CCCO2)cc1 (configuration not stated) the results were LDHA inh 3, p53 reactivator inconclusive, ClpP mod -5%, GLP-1R agonist 5%, GLP1R inv ag 46% and GLP1R cytotox 3%.
O=c1[nH][nH]c2c1[C@@H](c1ccc(F)cc1)O[C@H](C1CCCCC1)C2 was read as LDHA inh -7, ClpP mod 0%, GLP-1R agonist 0%, GLP1R inv ag inconclusive and GLP1R cytotox 3%.
Cc1cccn2c(=O)c3cc(C(=O)NCCN4CCOCC4)c(=N)n(CCc4ccccc4)c3nc12 was read as LDHA inh -1, p53 reactivator -2%, ClpP mod 3.2µM*, GLP-1R agonist 10%, GLP1R inv ag 40% and GLP1R cytotox 271%.
Screening COc1ccccc1NC(=O)CSc1nc2ccccc2cc1Cc1ccccc1 returned LDHA inh -4, p53 reactivator -6%, ClpP mod -3%, GLP-1R agonist 1%, GLP1R inv ag 10µM* and GLP1R cytotox 4%.
Screening c1ccc(-c2cnc(SCCN3CCOCC3)n2CC2CCCO2)cc1 (configuration not stated) returned LDHA inh -32*, p53 reactivator -6%, ClpP mod -6%, GLP-1R agonist 2%, GLP1R inv ag 0% and GLP1R cytotox 1%.
`CCOC(=O)c1c(NC(=S)N2CCOCC2)sc2c1CCN(C(=O)OCC)C2` gave LDHA inh -3, p53 reactivator -15%, GLP-1R agonist 10%, GLP1R inv ag 10µM* and GLP1R cytotox inconclusive.
`Cc1ccn2c(/C=N/OCc3cccc(F)c3)c(-c3ccc(Cl)cc3)nc2c1` gave LDHA inh 0, p53 reactivator -2%, ClpP mod 25µM*, GLP-1R agonist 1%, GLP1R inv ag 8% and GLP1R cytotox 27%.
Screening CCCCCCn1c(SCCOC)nc2c1c(=O)[nH]c(=O)n2C returned LDHA inh 2, p53 reactivator 3%, ClpP mod 1%, GLP-1R agonist -2%, GLP1R inv ag 77% and GLP1R cytotox 21%.
`CO/N=C(\Cn1ncc(N2CCCC2)c(Br)c1=O)c1ccc(Cl)cc1` gave LDHA inh -3, p53 reactivator -1%, ClpP mod 2%, GLP-1R agonist 13%, GLP1R inv ag 11µM* and GLP1R cytotox -18%.
`Cc1cc(OCC(=O)NNC(=O)c2ccncc2)ccc1C(C)C` gave LDHA inh -1, p53 reactivator 7%, ClpP mod 4µM*, GLP-1R agonist -4%, GLP1R inv ag 14% and GLP1R cytotox 20%.
For CN(CC(=O)Nc1ccc(F)cc1)C(=O)c1cc2c(s1)CCCCC2 the results were LDHA inh -7, p53 reactivator 7%, GLP-1R agonist 19%, GLP1R inv ag 10µM* and GLP1R cytotox -16%.
CCOC(=O)C1(C)C=C(Nc2ccc(NC(C)=O)cc2)C(=O)N1c1ccc(NC(C)=O)cc1 (configuration not stated) was read as LDHA inh 11, p53 reactivator -5%, ClpP mod 25µM*, GLP-1R agonist -1%, GLP1R inv ag 13% and GLP1R cytotox 13%.
`Cc1cc(-n2c(C)cc(C(=O)CSc3nc(N)cc(=O)[nH]3)c2C)no1` gave LDHA inh -2, p53 reactivator -1%, ClpP mod -2%, GLP-1R agonist 10%, GLP1R inv ag 31% and GLP1R cytotox -1%.
`c1ccc2c(c1)ncn2-c1ncnc2sc3c(c12)CCCC3` gave LDHA inh -5, p53 reactivator 7%, ClpP mod inconclusive, GLP-1R agonist 5%, GLP1R inv ag 4.5µM* and GLP1R cytotox -29%.
`Cc1ccc(NC(=O)c2ccc(S(=O)(=O)NCc3cccnc3)cc2)cc1C` gave LDHA inh -8, p53 reactivator -4%, GLP-1R agonist 16%, GLP1R inv ag inconclusive and GLP1R cytotox -11%.
CNC(=S)NN=C(C)CCCC(C)=NNC(=S)NC was read as LDHA inh 0, ClpP mod 6%, GLP-1R agonist -4%, GLP1R inv ag inconclusive and GLP1R cytotox 1.8µM*.
For COc1ccc(NC(=O)c2cc(S(=O)(=O)Nc3ccc(OC)cc3)cs2)cc1 the results were LDHA inh 1, p53 reactivator -1%, ClpP mod 0%, GLP-1R agonist 16%, GLP1R inv ag inconclusive and GLP1R cytotox -12%.
For COc1cc(/C=N/NC(=O)c2ccccc2O)ccc1OCC(=O)Nc1ccccc1 the results were LDHA inh -7, ClpP mod 4%, GLP-1R agonist 2%, GLP1R inv ag -13% and GLP1R cytotox -14%.
O=C(O)c1cc(NC(=O)c2ccc([N+](=O)[O-])cc2)cc(NC(=O)c2ccc([N+](=O)[O-])cc2)c1 was read as LDHA inh 5, p53 reactivator 7%, GLP-1R agonist 0%, GLP1R inv ag 15% and GLP1R cytotox 0%.
`CCN(CC)CCn1c(=N)n(CC(O)COc2ccccc2C)c2ccccc21` (configuration not stated) gave LDHA inh -6, ClpP mod 1%, GLP1R inv ag 10µM* and GLP1R cytotox inconclusive.
